According to PubChem BioAssay (NCI):
Values joined by “and” are separate entries in the source; they are usually repeats but may differ in a detail not shown here. Equal values may be shown once. About 79,000 compounds went through this panel and 15% of them were active in at least one assay; those are over-represented in the sample as a whole. Values without a mark were called inactive. Active and inactive are the calls of the source. Rule as the data show it: active = growth inhibition above about 70%; inactive = the rest.

Assays:
[1] = NCI Yeast Anticancer Drug Screen. Data for the rad50 strain (AID 155);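 also: 0% = growth of vehicle-only cultures of the same strain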; conditions: S. cerevisiae rad50 strain growth inhibition, stronger effect = higher value; at 50.0 µM unless noted
Method in brief: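 Vehicle-treated cultures provide the reference for the growth inhibition reported for compound-exposed, repair-deficient yeast.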

[2] = NCI Yeast Anticancer Drug Screen. Data for the mec2-1 strain (AID 157); conditions: S. cerevisiae mec2-1 strain, stronger effect = higher value; at 50.0 µM unless noted
Method in brief: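 Using mec2-1 yeast: add compound, measure growth, express inhibition versus vehicle-treated cultures.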

[3] = NCI Yeast Anticancer Drug Screen. Data for the sgs1 mgt1 strain (AID 161);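 also: 0% = growth of cultures given vehicle only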; conditions: S. cerevisiae sgs1 mgt1 strain, stronger effect = higher value; at 50.0 µM unless noted
Method in brief: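 Yeast cells carrying a defined DNA-repair defect were exposed to test compounds. Growth inhibition was measured relative to vehicle-treated controls.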

[4] = NCI Yeast Anticancer Drug Screen. Data for the cln2 rad14 strain (AID 165);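 also: 0% = growth equal to vehicle treated cultures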; conditions: S. cerevisiae cln2 rad14 strain, stronger effect = higher value; at 50.0 µM unless noted
Method in brief: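 Yeast strain cln2 rad14, bearing defects in cell cycle control and DNA repair, serves as the test system; values reflect growth inhibition compared with vehicle.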

[5] = NCI Yeast Anticancer Drug Screen. Data for the bub3 strain (AID 167); conditions: S. cerevisiae bub3 mutant strain, stronger effect = higher value; at 50.0 µM unless noted
Method in brief: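 Mutant yeast screening strain plus compound; vehicle-treated cultures serve as the 0% inhibition reference.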

[6] = NCI Yeast Anticancer Drug Screen. Data for the mlh1 rad18 strain (AID 175); conditions: S. cerevisiae mlh1 rad18 strain growth inhibition, stronger effect = higher value; at 50.0 µM unless noted
Method in brief: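 Steps: expose repair-defective yeast to compound; measure growth; express inhibition against vehicle-treated controls.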

Nc1ccc(C(=O)O)cc1N
growth inhibition [1]: 17.5%
growth inhibition [2]: 46.6%
growth inhibition [3]: 15.4%
growth inhibition [4]: 15.3%
growth inhibition [5]: 1.45%
growth inhibition [6]: 45.5%

Nc1nc(N)c2[nH]cnc2n1
growth inhibition [1]: 0.6% and 18.9%
growth inhibition [2]: -1.5% and -3.95%
growth inhibition [3]: 3.65% and -1.85%
growth inhibition [4]: 10.7% and -30.4%
growth inhibition [5]: 0.6% and -16.6%
growth inhibition [6]: -43.9% and 1.2%

NC(=O)Nc1nc2ccccc2[nH]1
growth inhibition [1]: -26.2%
growth inhibition [2]: -21.6%
growth inhibition [3]: -11.7%
growth inhibition [4]: -0.3%
growth inhibition [5]: -7.7%
growth inhibition [6]: 3.4%

CC1(CO)C2CCC(CC2)C1CO (stereo not given)
growth inhibition [1]: -3%
growth inhibition [2]: 1.85%
growth inhibition [3]: -4.4%
growth inhibition [4]: -20.2%
growth inhibition [5]: -5.1%
growth inhibition [6]: 2.5%

c1ccc(CNc2nn[nH]n2)cc1
growth inhibition [1]: 2.65%
growth inhibition [2]: 5.1%
growth inhibition [3]: -5.9%
growth inhibition [4]: -20.6%
growth inhibition [5]: 4.2%
growth inhibition [6]: 9%

Nc1cccc(OCCCCCOc2cccc(N)c2)c1
growth inhibition [1]: -35.1%
growth inhibition [2]: -40.3%
growth inhibition [3]: -5.75%
growth inhibition [4]: 6.6%
growth inhibition [5]: -34.5%
growth inhibition [6]: -20.4%

Cc1ccc(C(=O)C2C(=O)C(=O)OC2C2OC(=O)C(=O)C2C(=O)c2ccc(C)cc2)cc1 (stereo not given)
growth inhibition [1]: 43.8%
growth inhibition [2]: 25.1%
growth inhibition [3]: 39.5%
growth inhibition [4]: 31.2%
growth inhibition [5]: -4.55%
growth inhibition [6]: 42.8%

O=C(O)Cc1ccc(-c2cn3c(n2)sc2ccccc23)cc1
growth inhibition [1]: 58.1%
growth inhibition [2]: 22.3%
growth inhibition [3]: 0.05%
growth inhibition [4]: 5.45%
growth inhibition [5]: 24.8%
growth inhibition [6]: 16.4%

O=C(O)c1ccccc1S(=O)Cc1ccc(Br)cc1 (stereo not given)
growth inhibition [1]: -10.6%
growth inhibition [2]: -10.6%
growth inhibition [3]: -23.1%
growth inhibition [4]: -6.1%
growth inhibition [5]: -0.3%
growth inhibition [6]: 3.5%

COC(=O)CC(NC(=O)OCc1ccccc1)C(=O)NCC(=O)Oc1ccc([N+](=O)[O-])cc1 (stereo not given)
growth inhibition [1]: 21.1%
growth inhibition [2]: 11.8%
growth inhibition [3]: 12.2%
growth inhibition [4]: 12.2%
growth inhibition [5]: 5.75%
growth inhibition [6]: 8.5%

CCCCn1cnc2c(SC)ncnc21
growth inhibition [1]: -8.1%
growth inhibition [2]: -23.9%
growth inhibition [3]: -18.4%
growth inhibition [4]: -0.35%
growth inhibition [5]: -32.8%
growth inhibition [6]: -3.65%

C=C(C)C1CCC2(C)CCC(=O)C(C)=C2C1 (stereo not given)
growth inhibition [1]: 3.15%
growth inhibition [2]: 1.35%
growth inhibition [3]: -5.75%
growth inhibition [4]: -19.7%
growth inhibition [5]: -6.1%
growth inhibition [6]: -4.15%

COC(=O)/C=C/c1cccnc1
growth inhibition [1]: -16.4%
growth inhibition [2]: -28.6%
growth inhibition [3]: -36.1%
growth inhibition [4]: -22.7%
growth inhibition [5]: -10.3%
growth inhibition [6]: -12.3%

COc1ccc(/C(Cc2ccccc2)=N/Nc2ccc([N+](=O)[O-])c([N+](=O)[O-])c2)cc1
growth inhibition [1]: 48.1%
growth inhibition [2]: -8.15%
growth inhibition [3]: 23.5%
growth inhibition [4]: 6.35%
growth inhibition [5]: 9.7%
growth inhibition [6]: 20.1%

Nc1cccc(B(O)O)c1
growth inhibition [1]: -16.6%
growth inhibition [2]: -65%
growth inhibition [3]: -34.3%
growth inhibition [4]: -5.75%
growth inhibition [5]: -29.6%
growth inhibition [6]: -15.8%

CNC(=O)N(C)Cc1ccccc1
growth inhibition [1]: 12.7%
growth inhibition [2]: -12.8%
growth inhibition [3]: 2.75%
growth inhibition [4]: -98.7%
growth inhibition [5]: -13.6%
growth inhibition [6]: -11.2%

[N-]=[N+]=CC(=O)CCC(=O)N(c1ccccc1)c1ccccc1
growth inhibition [1]: -30%
growth inhibition [2]: -20.8%
growth inhibition [3]: -52.5%
growth inhibition [4]: -28.5%
growth inhibition [5]: 2.2%
growth inhibition [6]: -30.6%

COc1cc2c(cc1OC)NC(=O)NC(Cc1ccc3c(c1)OCO3)CC2 (stereo not given)
growth inhibition [1]: 20.6%
growth inhibition [2]: 10.8%
growth inhibition [3]: 13.8%
growth inhibition [4]: -47%
growth inhibition [5]: 22.3%
growth inhibition [6]: 27.3%

N=c1ccccn1CC(O)COc1ccc(Cl)cc1 (stereo not given)
growth inhibition [1]: 11.8%
growth inhibition [2]: -10.1%
growth inhibition [3]: -8.85%
growth inhibition [4]: -17.9%
growth inhibition [5]: -2.5%
growth inhibition [6]: -16.6%

Nc1ncnc2c1c(-c1nnc(-c3ccccc3)c(-c3ccccc3)n1)cn2C1OC(CO)C(O)C1O (stereo not given)
growth inhibition [1]: 44.1%
growth inhibition [2]: -2.8%
growth inhibition [3]: 38%
growth inhibition [4]: -13.3%
growth inhibition [5]: -4.25%
growth inhibition [6]: 9.9%

OC1CC2CCCCC2CC1(O)c1ccc(OCc2ccccc2)c(OCc2ccccc2)c1 (stereo not given)
growth inhibition [1]: 16.6%
growth inhibition [2]: -9.55%
growth inhibition [3]: -19%
growth inhibition [4]: 14.8%
growth inhibition [5]: 3.4%
growth inhibition [6]: -5.2%

O=c1c2cccnc2nc2ccc3c[nH][nH]c3c12
growth inhibition [1]: -23.8%
growth inhibition [2]: -24.6%
growth inhibition [3]: -0.55%
growth inhibition [4]: -14.6%
growth inhibition [5]: -18.3%
growth inhibition [6]: 8.65%

O=Cc1ccc(C=O)o1
growth inhibition [1]: 4.25%
growth inhibition [2]: -1.8%
growth inhibition [3]: 28.9%
growth inhibition [4]: 6.3%
growth inhibition [5]: -11.7%
growth inhibition [6]: 14.2%

COC(=O)C1(C(C)C(=O)c2ccccc2)NC(=S)NC(=O)C1C#N (stereo not given)
growth inhibition [1]: -6.1%
growth inhibition [2]: -16.7%
growth inhibition [3]: -35.2%
growth inhibition [4]: -11.8%
growth inhibition [5]: -14.4%
growth inhibition [6]: -25.8%

CC(=O)OCCc1cccnc1/C=N/O
growth inhibition [1]: -12.9%
growth inhibition [2]: -22.5%
growth inhibition [3]: -1.4%
growth inhibition [4]: 20.6%
growth inhibition [5]: -16.4%
growth inhibition [6]: -5.2%

Nn1c(N=Nc2c(O)[nH]c3ccccc23)n[nH]c1=S
growth inhibition [1]: 45.9%
growth inhibition [2]: 5.5%
growth inhibition [3]: 57%
growth inhibition [4]: 15.9%
growth inhibition [5]: 6.35%
growth inhibition [6]: 23.9%

O=C(O)CCC1NC(/C(=C/c2ccccc2O)NC(=O)c2ccccc2)OC1=O (stereo not given)
growth inhibition [1]: -0.75%
growth inhibition [2]: -8.1%
growth inhibition [3]: -14.1%
growth inhibition [4]: -19.1%
growth inhibition [5]: -8.25%
growth inhibition [6]: -16.1%

CCCCN(CCCC)CCC(O)c1cc(-c2ccc(C(F)(F)F)cc2)nc(C(F)(F)F)c1 (stereo not given)
growth inhibition [1]: 98.5% (active)
growth inhibition [2]: 56.2%
growth inhibition [3]: 97.6% (active)
growth inhibition [4]: 97.8% (active)
growth inhibition [5]: 47.1%
growth inhibition [6]: 96.8% (active)

CC(=O)N1CCC(/C(C)=N/O)CC1
growth inhibition [1]: 4.9%
growth inhibition [2]: -10.1%
growth inhibition [3]: -12.6%
growth inhibition [4]: -33.8%
growth inhibition [5]: -13.8%
growth inhibition [6]: 0.45%

C[N+](C)(C)c1ccc2[nH]c3ccccc3c2c1
growth inhibition [1]: 8.7%
growth inhibition [2]: -11.2%
growth inhibition [3]: 8.25%
growth inhibition [4]: -27.8%
growth inhibition [5]: -6.5%
growth inhibition [6]: 7.55%

NC1=CN(CCCO)C2=N/C(=C\c3ccccc3)C(=O)N12
growth inhibition [1]: 14.2%
growth inhibition [2]: -3.65%
growth inhibition [3]: 26.4%
growth inhibition [4]: 8.9%
growth inhibition [5]: -3.3%
growth inhibition [6]: 12.7%

CCCCN(CCCC)C(=O)c1cccc(C)c1
growth inhibition [1]: 13.7%
growth inhibition [2]: 8.1%
growth inhibition [3]: 4.1%
growth inhibition [4]: -16.4%
growth inhibition [5]: 53.2%
growth inhibition [6]: 14.1%

FC(F)(F)c1cc(NC(=S)SCc2ccc3c(c2)OCO3)ccc1Cl
growth inhibition [1]: 73.5% (active)
growth inhibition [2]: 63.9%
growth inhibition [3]: 73.3% (active)
growth inhibition [4]: 38.5%
growth inhibition [5]: 59.2%
growth inhibition [6]: 84% (active)

NC(=O)C(O)c1c[nH]c2ccccc12 (stereo not given)
growth inhibition [1]: 3.7%
growth inhibition [2]: 1.75%
growth inhibition [3]: -1.45%
growth inhibition [4]: 6.4%
growth inhibition [5]: -15%
growth inhibition [6]: 8.2%

Cc1ccc(NC(=O)c2cccc(OP(=O)(O)Nc3ccc(C)cc3)c2)cc1
growth inhibition [1]: -13.7%
growth inhibition [2]: 2.7%
growth inhibition [3]: 2.8%
growth inhibition [4]: 17%
growth inhibition [5]: -0.95%
growth inhibition [6]: -17%

CN(Cc1ccccc1Cl)C(=S)NC1CCCCC1
growth inhibition [1]: 62%
growth inhibition [2]: 88.8% (active)
growth inhibition [3]: 86% (active)
growth inhibition [4]: 34.8%
growth inhibition [5]: 81.3% (active)
growth inhibition [6]: 85.5% (active)

CC(C)(O)C(=O)O
growth inhibition [1]: -6% and -19%
growth inhibition [2]: 6.1% and -1.45%
growth inhibition [3]: -8.2% and -10.8%
growth inhibition [4]: 2.05% and -32.8%
growth inhibition [5]: 7.25% and -3.95%
growth inhibition [6]: 6.6% and -4.6%

Cc1ccc(C(=O)O)c(/C=C2\Cc3cc(C)cc(C)c3C2=O)c1
growth inhibition [1]: 21.1%
growth inhibition [2]: 14.8%
growth inhibition [3]: 24.6%
growth inhibition [4]: 16.6%
growth inhibition [5]: 9.85%
growth inhibition [6]: 29.7%

C#CCSC(=S)NNc1ccccc1
growth inhibition [1]: 33.1%
growth inhibition [2]: 29.1%
growth inhibition [3]: 33.1%
growth inhibition [4]: 6.2%
growth inhibition [5]: 60.8%
growth inhibition [6]: 24.8%

COc1ccc(/C(CC2OC(=O)c3ccccc32)=N\NC(=O)C[N+](C)(C)C)cc1 (stereo not given)
growth inhibition [1]: 6.1%
growth inhibition [2]: -10.8%
growth inhibition [3]: 0.4%
growth inhibition [4]: 7.55%
growth inhibition [5]: 12.1%
growth inhibition [6]: 8.5%
